Where “and” joins values, the source holds several entries; their conditions need not be identical. Equal values may be shown once. Calls of active or inactive are those of the source. The calls were made as follows: active = hit-call score of the fitted dose curve at least 0.9, where 1 is the maximum; inactive = score below 0.9.
How the values were obtained:
Conditions in all cases: mRNA level, 48 h; actives raise or lower the signal
[1] = read-out: Tumor necrosis factor receptor superfamily member 6 (Homo sapiens) (UniProt P25445); assay: LTEA_HepaRG_FAS: Life Technologies and Expression Analysis (LTEA) Assay for Fas cell surface death receptor (FAS) using HepaRG (AID 2283447)
Procedure, shortened: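 Differentiated human HepaRG cells, pre-cultured 48 h, were exposed in duplicate for 48 h to 8-point half-log concentrations (top 100 uM, 0.5% DMSO) in serum-free induction medium; FAS mRNA measured by qRT-PCR, normalized to ACTB/GAPDH/POLR2A, bidirectional fit versus DMSO.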

[2] = read-out: Fatty acid synthase (Homo sapiens) (UniProt P49327); assay: LTEA_HepaRG_FASN: Life Technologies and Expression Analysis (LTEA) Assay for Fatty Acid Synthase (FASN) using HepaRG (AID 2283448)
Procedure, shortened: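 HepaRG, 48 h exposure, 8-pt half-log series top 100 uM, 0.5% DMSO vehicle, duplicates. Readout: FASN transcript by Fluidigm qRT-PCR; housekeeping-normalized; bidirectional curve fit vs DMSO baseline.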

[3] = read-out: Cyclin D2 (CCND2), CCND2 (gene 894); assay: LTEA_HepaRG_CCND2: Life Technologies and Expression Analysis (LTEA) Assay for Cyclin D2 (CCND2) using HepaRG (AID 2283449);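 also: CCND2 transcript measured by TaqMan qRT-PCR and normalised to three housekeeping genes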
Procedure, shortened: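 In this HepaRG study, an eight-point concentration series (max 100 uM, 0.5% DMSO) is applied for 48 h. CCND2 mRNA change is derived by qRT-PCR normalised to ACTB, GAPDH and POLR2A.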

[4] = read-out: Cyclin Dependent Kinase Inhibitor 1A (CDKN1A), CDKN1A (gene 1026); assay: LTEA_HepaRG_CDKN1A: Life Technologies and Expression Analysis (LTEA) Assay for Cyclin Dependent Kinase Inhibitor 1A (CDKN1A) using HepaRG (AID 2283450)
Procedure, shortened: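 Read-out is CDKN1A mRNA by TaqMan qRT-PCR, normalized to three housekeeping genes and fitted in both directions against the DMSO baseline. Human HepaRG cells were treated 48 h with test chemicals up to 100 uM in half-log steps, 0.5% DMSO.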

[5] = read-out: Cyclin D1 (CCND1), CCND1 (gene 595); assay: LTEA_HepaRG_CCND1: Life Technologies and Expression Analysis (LTEA) Assay for Cyclin D1 (CCND1) using HepaRG (AID 2283451);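 as to AC50: TaqMan qRT-PCR transcript level normalised to ACTB GAPDH and POLR2A housekeeping genes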
Procedure, shortened: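 HepaRG plated 48 h, medium switched to serum-free induction medium, chemicals added in duplicate (top 100 uM, half-log steps, 0.5% DMSO) for 48 h, cells lysed, RNA measured by TaqMan qRT-PCR.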

[6] = read-out: catalase (CAT), CAT (gene 847); assay: LTEA_HepaRG_CAT: Life Technologies and Expression Analysis (LTEA) Assay for catalase (CAT) using HepaRG (AID 2283452);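 as to AC50: TaqMan qRT-PCR signal normalized to ACTB GAPDH and POLR2A housekeeping genes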
Procedure, shortened: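 Differentiated HepaRG cells in serum-free induction medium were dosed 48 h in duplicate, eight half-log concentrations from 100 uM in 0.5% DMSO. Transcript measured by TaqMan qRT-PCR, normalised to ACTB/GAPDH/POLR2A, fitted bidirectionally against DMSO.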

[7] = read-out: flavin-containing dimethylaniline monooxygenases 3 (FMO3), FMO3 (gene 2328); assay: LTEA_HepaRG_FMO3: Life Technologies and Expression Analysis (LTEA) Assay for flavin-containing dimethylaniline monooxygenases 3 (FMO3) using HepaRG (AID 2283453);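 as to AC50: FMO3 transcript by TaqMan qRT-PCR normalized to ACTB GAPDH and POLR2A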
Procedure, shortened: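 Eight-point concentration-response in serum-free HepaRG cultures (top 100 uM, 0.5% DMSO, 48 h). Read-out: FMO3 mRNA level normalized to three endogenous control genes, fitted bidirectionally versus vehicle.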

[8] = read-out: Cytochrome P450 (CYP1A1), CYP1A1 (gene 1543); assay: LTEA_HepaRG_CYP1A1: Life Technologies and Expression Analysis (LTEA) Assay for Cytochrome P450 (CYP1A1) using HepaRG (AID 2283454)
Procedure, shortened: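 HepaRG, 48 h post-plating switched to serum-free induction medium; 8-pt conc-response (top 100 uM, half-log, 0.5% DMSO), duplicates, 48 h. Lysis in RLT, TaqMan qRT-PCR for CYP1A1; gain or loss vs DMSO.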

[9] = read-out: CFLAR gene, CFLAR (gene 8837); assay: LTEA_HepaRG_CFLAR: Life Technologies and Expression Analysis (LTEA) Assay for CFLAR gene using HepaRG (AID 2283455)
Procedure, shortened: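 Gain- or loss-of-signal changes in CFLAR transcript were fitted bidirectionally relative to 0.5% DMSO. Cells (HepaRG, duplicate wells) were dosed for 48 h across eight half-log concentrations topping at 100 uM; quantitation by TaqMan qRT-PCR.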

[10] = read-out: Forkhead box O1 (FOXO1), FOXO1 (gene 2308); assay: LTEA_HepaRG_FOXO1: Life Technologies and Expression Analysis (LTEA) Assay for Forkhead box O1 (FOXO1) using HepaRG (AID 2283456)
Procedure, shortened: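 Using one lot of HepaRG hepatic cells kept in 0.5% DMSO, the team applied test chemicals in duplicate, half-log dilutions from 100 uM, for 48 h. Expression, normalised to ACTB/GAPDH/POLR2A, was compared with vehicle in either direction.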

[11] = read-out: growth arrest and DNA damage 45 (GADD45A), GADD45A (gene 1647); assay: LTEA_HepaRG_GADD45A: Life Technologies and Expression Analysis (LTEA) Assay for growth arrest and DNA damage 45 (GADD45A) using HepaRG (AID 2283458)
Procedure, shortened: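 HepaRG, 48 h exposure, 8 conc. (top 100 uM, half-log steps), 0.5% DMSO vehicle, duplicates. Read-out: qRT-PCR mRNA level, housekeeping-normalized (ACTB/GAPDH/POLR2A). Curves fit bidirectionally vs DMSO baseline.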

[12] = read-out: Forkhead box O3 (FOXO3), FOXO3 (gene 2309); assay: LTEA_HepaRG_FOXO3: Life Technologies and Expression Analysis (LTEA) Assay for Forkhead box O3 (FOXO3) using HepaRG (AID 2283459)
Procedure, shortened: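 Gene-expression endpoint: FOXO3 transcript level by qRT-PCR in HepaRG cultures treated 48 h with chemicals up to 100 uM (half-log, 0.5% DMSO vehicle).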

[13] = read-out: ABC Transporter (ABCB1), ABCB1 (gene 5243); assay: LTEA_HepaRG_ABCB1: Life Technologies and Expression Analysis (LTEA) Assay for ABC Transporter (ABCB1) using HepaRG (AID 2283460)
Procedure, shortened: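 Human liver HepaRG line treated 48 h with up to 100 uM compound (eight half-log points, 0.5% DMSO); ABCB1 mRNA change fitted bidirectionally against DMSO controls.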

[14] = read-out: growth arrest and DNA damage 45 (GADD45B), GADD45B (gene 4616); assay: LTEA_HepaRG_GADD45B: Life Technologies and Expression Analysis (LTEA) Assay for growth arrest and DNA damage 45 (GADD45B) using HepaRG (AID 2283461)
Procedure, shortened: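 HepaRG, ~100,000 cells/well, 48 h plating; serum-free induction medium; cpd 100 uM top, half-log x8, 0.5% DMSO, duplicate, 48 h; lysis in RLT, RNA isolation, qRT-PCR; norm ACTB/GAPDH/POLR2A; bidirectional fit vs DMSO.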

[15] = read-out: ABC Transporter (ABCC3), ABCC3 (gene 8714); assay: LTEA_HepaRG_ABCC3: Life Technologies and Expression Analysis (LTEA) Assay for ABC Transporter (ABCC3) using HepaRG (AID 2283462)
Procedure, shortened: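 Human HepaRG, 48 h dosing, 8-pt half-log series from 100 uM, 0.5% DMSO vehicle, duplicates. ABCC3 mRNA by TaqMan qRT-PCR, housekeeping-normalized; bidirectional curve fit vs DMSO.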

[16] = read-out: ABC Transporter (ABCB11), ABCB11 (gene 8647); assay: LTEA_HepaRG_ABCB11: Life Technologies and Expression Analysis (LTEA) Assay for ABC Transporter (ABCB11) using HepaRG (AID 2283463)
Procedure, shortened: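 Using HepaRG cultures held in 0.5% DMSO, chemicals were tested at half-log dilutions from 100 uM for 48 h. Induction or suppression of ABCB11 mRNA, normalized to ACTB, GAPDH and POLR2A, was fitted bidirectionally against vehicle.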

[17] = read-out: ABC Transporter (ABCC2), ABCC2 (gene 1244); assay: LTEA_HepaRG_ABCC2: Life Technologies and Expression Analysis (LTEA) Assay for ABC Transporter (ABCC2) using HepaRG (AID 2283464)
Procedure, shortened: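 HepaRG, 48 h post-plating; serum-free induction medium; cpd 8-pt, 100 uM top, half-log, 0.5% DMSO, duplicate, 48 h. Readout: ABCC2 mRNA by qRT-PCR, norm. ACTB/GAPDH/POLR2A. Bidirectional fit vs DMSO baseline.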

[18] = read-out: Broad substrate specificity ATP-binding cassette transporter ABCG2 (Homo sapiens) (UniProt Q9UNQ0); assay: LTEA_HepaRG_ABCG2: Life Technologies and Expression Analysis (LTEA) Assay for ABC Transporter (ABCG2) using HepaRG (AID 2283465)
Procedure, shortened: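 Gene expression of ABCG2 in HepaRG liver cells is quantified by qRT-PCR following 48 h exposure across an eight-point series topping at 100 uM. Values come from bidirectional fitting relative to DMSO vehicle.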

[19] = read-out: ATP-citrate lyase (ACLY), ACLY (gene 47); assay: LTEA_HepaRG_ACLY: Life Technologies and Expression Analysis (LTEA) Assay for ATP-citrate lyase (ACLY) using HepaRG (AID 2283466)
Procedure, shortened: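 ACLY expression changes in human HepaRG liver cells are quantified by qRT-PCR after 48 h exposure to test chemicals (maximum 100 uM, half-log steps). Values are fitted in both directions relative to 0.5% DMSO vehicle.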

Sequence of Fatty acid synthase (Homo sapiens) (P49327 whole entry, looked up): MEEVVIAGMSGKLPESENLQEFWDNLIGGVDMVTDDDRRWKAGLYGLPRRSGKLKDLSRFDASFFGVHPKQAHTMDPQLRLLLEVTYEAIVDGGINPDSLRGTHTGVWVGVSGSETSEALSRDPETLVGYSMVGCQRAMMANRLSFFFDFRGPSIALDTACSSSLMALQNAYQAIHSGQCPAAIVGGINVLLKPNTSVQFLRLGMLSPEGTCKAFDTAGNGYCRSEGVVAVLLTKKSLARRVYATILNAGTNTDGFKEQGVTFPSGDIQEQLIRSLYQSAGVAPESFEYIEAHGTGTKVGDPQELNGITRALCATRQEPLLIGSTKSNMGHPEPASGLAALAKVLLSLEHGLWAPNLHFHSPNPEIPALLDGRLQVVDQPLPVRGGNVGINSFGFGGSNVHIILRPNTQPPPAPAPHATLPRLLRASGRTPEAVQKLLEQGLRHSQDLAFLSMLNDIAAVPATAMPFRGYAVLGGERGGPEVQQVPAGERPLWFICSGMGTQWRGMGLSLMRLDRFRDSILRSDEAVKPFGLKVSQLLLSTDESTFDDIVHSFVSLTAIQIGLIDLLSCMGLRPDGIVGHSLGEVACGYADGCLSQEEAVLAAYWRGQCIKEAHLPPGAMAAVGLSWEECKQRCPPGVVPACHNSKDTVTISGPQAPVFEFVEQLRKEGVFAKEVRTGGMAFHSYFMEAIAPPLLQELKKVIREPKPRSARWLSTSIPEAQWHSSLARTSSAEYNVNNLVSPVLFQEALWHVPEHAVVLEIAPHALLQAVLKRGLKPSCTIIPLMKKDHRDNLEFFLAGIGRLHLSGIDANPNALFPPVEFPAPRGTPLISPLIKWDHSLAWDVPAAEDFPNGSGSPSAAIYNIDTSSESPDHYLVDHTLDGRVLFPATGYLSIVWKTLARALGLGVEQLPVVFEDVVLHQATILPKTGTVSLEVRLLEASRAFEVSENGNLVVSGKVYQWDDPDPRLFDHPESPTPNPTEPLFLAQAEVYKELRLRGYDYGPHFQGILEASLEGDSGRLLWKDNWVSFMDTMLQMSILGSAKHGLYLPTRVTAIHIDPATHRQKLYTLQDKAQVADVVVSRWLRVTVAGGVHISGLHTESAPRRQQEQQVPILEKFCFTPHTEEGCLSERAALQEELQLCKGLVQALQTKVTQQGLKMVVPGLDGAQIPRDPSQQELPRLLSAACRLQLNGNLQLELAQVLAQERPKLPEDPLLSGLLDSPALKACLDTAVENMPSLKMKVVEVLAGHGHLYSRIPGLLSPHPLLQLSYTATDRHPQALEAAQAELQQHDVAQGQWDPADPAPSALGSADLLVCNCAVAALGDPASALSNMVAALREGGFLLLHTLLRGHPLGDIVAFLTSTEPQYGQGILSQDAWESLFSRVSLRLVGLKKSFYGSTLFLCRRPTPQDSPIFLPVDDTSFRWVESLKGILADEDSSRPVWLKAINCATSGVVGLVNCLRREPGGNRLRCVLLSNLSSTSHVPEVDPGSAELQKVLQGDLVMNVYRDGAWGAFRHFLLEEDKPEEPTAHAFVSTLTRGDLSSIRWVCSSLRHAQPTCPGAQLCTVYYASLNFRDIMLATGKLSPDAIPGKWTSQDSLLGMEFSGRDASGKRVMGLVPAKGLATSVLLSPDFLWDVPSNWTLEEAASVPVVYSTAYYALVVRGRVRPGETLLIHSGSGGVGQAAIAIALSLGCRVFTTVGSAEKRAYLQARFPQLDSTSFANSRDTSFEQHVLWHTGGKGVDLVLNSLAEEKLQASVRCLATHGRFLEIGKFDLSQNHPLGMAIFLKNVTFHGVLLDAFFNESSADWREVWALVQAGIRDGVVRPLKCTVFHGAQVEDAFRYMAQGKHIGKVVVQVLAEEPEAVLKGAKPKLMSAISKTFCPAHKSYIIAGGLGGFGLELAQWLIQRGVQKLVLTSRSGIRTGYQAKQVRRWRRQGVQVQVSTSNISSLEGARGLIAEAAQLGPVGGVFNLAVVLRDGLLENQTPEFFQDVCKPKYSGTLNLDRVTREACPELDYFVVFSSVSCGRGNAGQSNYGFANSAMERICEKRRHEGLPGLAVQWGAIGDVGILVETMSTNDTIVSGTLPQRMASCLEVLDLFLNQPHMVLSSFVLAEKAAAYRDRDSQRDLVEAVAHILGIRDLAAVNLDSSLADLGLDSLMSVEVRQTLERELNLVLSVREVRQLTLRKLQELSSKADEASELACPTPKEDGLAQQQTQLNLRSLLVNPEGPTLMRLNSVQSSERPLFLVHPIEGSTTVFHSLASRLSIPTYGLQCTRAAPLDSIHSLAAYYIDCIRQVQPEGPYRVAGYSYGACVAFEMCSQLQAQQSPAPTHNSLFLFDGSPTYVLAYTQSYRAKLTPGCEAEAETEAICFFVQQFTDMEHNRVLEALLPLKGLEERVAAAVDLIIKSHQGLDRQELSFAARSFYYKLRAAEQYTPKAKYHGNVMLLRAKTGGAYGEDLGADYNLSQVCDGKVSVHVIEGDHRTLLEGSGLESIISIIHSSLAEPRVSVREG
Sequence of Broad substrate specificity ATP-binding cassette transporter ABCG2 (Homo sapiens) (Q9UNQ0 whole entry, looked up): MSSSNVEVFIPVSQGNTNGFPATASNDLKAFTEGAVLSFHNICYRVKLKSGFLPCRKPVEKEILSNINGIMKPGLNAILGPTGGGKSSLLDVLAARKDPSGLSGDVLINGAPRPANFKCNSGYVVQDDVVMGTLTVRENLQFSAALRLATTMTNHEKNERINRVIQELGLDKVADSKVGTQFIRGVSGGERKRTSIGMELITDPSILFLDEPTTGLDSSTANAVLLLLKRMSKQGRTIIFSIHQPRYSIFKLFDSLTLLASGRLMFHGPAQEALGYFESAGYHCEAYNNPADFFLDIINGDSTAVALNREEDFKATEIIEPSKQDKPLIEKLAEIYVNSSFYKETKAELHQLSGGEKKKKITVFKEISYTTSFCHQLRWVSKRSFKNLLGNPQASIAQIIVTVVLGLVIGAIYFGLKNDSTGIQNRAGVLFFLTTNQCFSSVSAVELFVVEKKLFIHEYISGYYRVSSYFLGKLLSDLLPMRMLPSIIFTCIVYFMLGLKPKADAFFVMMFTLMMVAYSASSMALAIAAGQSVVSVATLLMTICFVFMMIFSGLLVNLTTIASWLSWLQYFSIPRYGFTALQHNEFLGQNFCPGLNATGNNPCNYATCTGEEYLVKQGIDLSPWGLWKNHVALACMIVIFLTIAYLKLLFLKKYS

CSC1=N[C@@](C)(c2ccccc2)C(=O)N1Nc1ccccc1
AC50 [1]: 77.8 µM (active)
AC50 [2]: 66.1 µM (active)
outcome [3]: inactive
AC50 [4]: 28.2 µM (active)
AC50 [5]: 50 µM (active)
AC50 [6]: 32.7 µM (active)
AC50 [7]: 30.6 µM (active)
outcome [8]: inactive
outcome [9]: inactive
AC50 [10]: 31.2 µM (active)
AC50 [11]: 32 µM (active)
outcome [12]: inactive
outcome [13]: inactive
outcome [14]: inactive
AC50 [15]: 23.2 µM (active)
AC50 [16]: 31.4 µM (active)
AC50 [17]: 83.6 µM (active)
AC50 [18]: 13.2 µM (active)
outcome [19]: inactive

CC[C@H](C)[C@H]1O[C@]2(C=C[C@@H]1C)C[C@@H]1C[C@@H](C/C=C(\C)[C@@H](O[C@H]3C[C@H](OC)[C@@H](O[C@H]4C[C@H](OC)[C@@H](NC)[C@H](C)O4)[C@H](C)O3)[C@@H](C)/C=C/C=C3\CO[C@@H]4[C@H](O)C(C)=C[C@@H](C(=O)O1)[C@]34O)O2
outcome [1]: inactive
AC50 [2]: 16.4 µM (active)
outcome [3]: inactive
outcome [4]: inactive
AC50 [5]: 87.5 µM (active)
AC50 [6]: 12.7 µM (active)
AC50 [7]: 15.5 µM (active)
AC50 [8]: 13.4 µM (active)
AC50 [9]: 16.9 µM (active)
AC50 [10]: 27.9 µM (active)
outcome [11]: inactive
outcome [12]: inactive
AC50 [13]: 23 µM (active)
AC50 [15]: 31.6 µM (active)
AC50 [16]: 39.6 µM (active)
AC50 [17]: 13.3 µM (active)
AC50 [18]: 14.4 µM (active)
outcome [19]: inactive

CN(C)[C@@H]1C(=O)C(C(N)=O)=C(O)[C@@]2(O)C(=O)C3=C(O)c4c(O)cccc4[C@@](C)(O)[C@H]3[C@H](O)[C@@H]12
outcome [1]: inactive
outcome [2]: inactive
outcome [3]: inactive
outcome [4]: inactive
outcome [5]: inactive
outcome [6]: inactive
outcome [7]: inactive
AC50 [8]: 66.4 µM (active) and 18.3 µM (active)
outcome [9]: inactive
outcome [10]: inactive
outcome [11]: inactive
outcome [12]: inactive
outcome [13]: inactive
outcome [14]: inactive
outcome [15]: inactive
outcome [16]: inactive
outcome [17]: inactive
outcome [18]: inactive
outcome [19]: inactive

Source: PubChem BioAssay (EPA / NIEHS)
